# dFosB activator: enhances mouse delta FosB homodimer DNA binding; P13346; activation, % at 25 µM; 340,000 compounds, 0.99% hits; purified delta FosB, TAMRA-CDK5 oligo fluorescence polarization; percent of positive-control signal above neutral wells;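 active means mean activation above about 17%, with every replicate also reaching it, limit read from the data, passing the limit was not always enough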
# Efa HMGR inh: inhibitors of class II HMG-CoA reductase from Enterococcus faecalis; purified E. faecalis HMGR, NADPH absorbance 340 nm kinetic; inhibition, % at 10 µM; 190,000 compounds, 0.41% hits;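 active means inhibition above a set limit, the median over all tested compounds plus 3 SD, cut at about 9.5% in these data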;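 further: enzyme runs in reverse so mevalonate oxidation gives rising NADPH absorbance; 0% = complete reaction with DMSO and 100% = background rate lacking mevalonate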
# 14-3-3 Bad inh: disrupts binding of bovine 14-3-3 zeta to phospho-Bad peptide | P63103 | TR-FRET 14-3-3zeta/Dy647-pBad peptide displacement, 1 h | inhibition, % at 21.7 µM | 220,000 compounds, 0.71% hits;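 active means inhibition above about 70%, limit read from the data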;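 further: 0% = full 14-3-3 plus peptide FRET controls and 100% = background without 14-3-3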
# NCF1 inh: blocks human p47phox regulatory protein of NADPH oxidases; AID 1274; 220,000 compounds, 0.53% hits; P14598; inhibition, % at 24.7 µM; p47phox/p22phox peptide binding, fluorescence polarization, 2 h;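 active means inhibition above about 30%, limit read from the data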;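 further: 0% = p47phox with labelled peptide and 100% = labelled peptide alone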
# Target sequence (P14598 whole entry, looked up): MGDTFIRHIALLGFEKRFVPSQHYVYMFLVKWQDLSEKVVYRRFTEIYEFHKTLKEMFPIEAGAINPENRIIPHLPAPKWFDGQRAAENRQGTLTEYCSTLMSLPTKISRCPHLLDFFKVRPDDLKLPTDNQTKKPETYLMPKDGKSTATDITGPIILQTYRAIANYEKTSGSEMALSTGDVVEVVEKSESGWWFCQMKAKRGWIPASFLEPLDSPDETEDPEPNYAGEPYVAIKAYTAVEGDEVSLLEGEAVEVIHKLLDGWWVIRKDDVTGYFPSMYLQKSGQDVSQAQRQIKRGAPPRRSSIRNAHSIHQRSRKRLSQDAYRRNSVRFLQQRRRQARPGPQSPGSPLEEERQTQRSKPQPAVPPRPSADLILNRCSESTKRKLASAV
# Starred values were filed as active, the others as inactive; ? = inconclusive; nt = no result shown; [ ] = another dose, or the depositor's remark. Only some compounds are listed: those with a hit (about 1.9% of all), similar ones and a draw of the others.
SMILES,dFosB activator,Efa HMGR inh,14-3-3 Bad inh,NCF1 inh
CCc1ccc2nc(NC(=O)CCCc3cccs3)sc2c1,-1,-2,8,-24
O=C(COC(=O)c1ccc(F)cc1)NCc1ccc(F)cc1,-8,nt,nt,nt
O=C(c1cccs1)N(Cc1cccc(Cl)c1)C1CCS(=O)(=O)C1 (stereo not drawn),-3,0,-9,1
COc1ccccc1-n1cnc2c(c1=O)c1nc3ccccc3nc1n2-c1ccc(C)c(C)c1,?,-6,41,35*
Cc1nnc(SC(C)C#N)n1-c1ccccc1 (stereo not drawn),7,12*,-10,-6
O=C(CN1CCCCCC1)Nc1ccc(F)c(F)c1,-6,-1,72*,-17
CCN=C1NN=C(c2cc(C)n(CCc3ccccc3)c2C)CS1,-8,3,92*,14
COc1ccc(S(=O)(=O)N(C)c2ccc(C(=O)N3CCC(C(N)=O)CC3)cc2)cc1,0,-5,-1,-14
O=C(CNS(=O)(=O)c1ccc2ccccc2c1)OCC(=O)c1ccc(Br)s1,-12,1,3,-17
Cc1nc(N)sc1-c1csc(Nc2cccc(C(=O)O)c2)n1,-22,nt,nt,nt
Nc1cc(-c2nn[nH]n2)ccc1F,-2,3,72*,5
CC(C)(C)c1ccc(C(=O)NCC(=O)OCC(=O)Nc2nc(-c3ccc(F)cc3)cs2)cc1,-11,0,-5,-3
Cc1ccc(NC(=O)CSc2nsc(SCC(=O)Nc3ccc(C)cc3C)c2C#N)c(C)c1,-2,0,5,8
CON/C=N/C(=S)Nc1ncc(C(F)(F)F)cc1Cl,-6,-2,-9,-12
NCCNc1ccc(C(=O)N2c3ccccc3Sc3ccccc32)cc1[N+](=O)[O-],54*,nt,nt,nt
CSc1nc(N)nc(SCC(=O)CC(=O)OC(C)C)c1C#N,-7,-7,-6,-8
O=C(NC1CCSC1=O)C1CCCCC1 (stereo not drawn),-1,0,-9,-1
CN(Cc1ccc(F)cc1)C(=O)c1ccc2c(c1)NC(=O)CS2,-6,12*,-1,-7
CCn1c(=O)cc(OCC(=O)NCCCN2CC(C)CC(C)C2)c2ccccc21 (stereo not drawn),-1,1,-17,68*
CCOC(=O)C1CCCN(Cc2cccs2)C1 (stereo not drawn),1,0,71*,1
CCOc1cc(/C=C2\SC(=S)N(C(C(=O)O)c3ccccc3)C2=O)ccc1O (stereo not drawn),9,nt,18,-202
COC(=O)CNC(=O)CNC(=O)c1nn(-c2ccc(OC)c(Cl)c2)c(=O)c2ccccc12,3,-4,-8,-19
CC(=O)Nc1ccc(NC(=O)c2ccc(Cl)c(S(=O)(=O)N3CCc4ccccc43)c2)cc1,-2,nt,nt,nt
COc1ccc(S(=O)(=O)N(C)c2ccc(C(=O)N3CCCC3)cc2)cc1,-1,9.7*,-1,-8
O=C1Nc2ccc(Cl)cc2C12Nc1ccccc1-c1nnc(SCc3ccccc3F)nc1O2 (stereo not drawn),-3,-4,5,-45
SMILES,dFosB activator,Efa HMGR inh,14-3-3 Bad inh,NCF1 inh
O=C(O)c1ccc(N2C(=O)/C(=C/c3ccc(-c4ccc([N+](=O)[O-])cc4)o3)C=C2c2ccccc2)cc1,-18,2,94*,-39
COC(=O)c1cc(-n2cccc2)ccc1N1CCOCC1,-1,nt,-4,-9
Cc1ccc(NC(=O)c2ccc3nc[nH]c3c2)c(O)c1,-1,16*,-2,-11
Cc1cccc(Nc2nc(N)c([N+](=O)[O-])c(N3CCCC(C)C3)n2)c1 (stereo not drawn),45*,0,5,1
COc1ccc(C(C)=O)cc1Cn1c(=O)cc(C)[nH]c1=O,2,nt,nt,nt
Cc1cc(NC(=O)CCc2ccc(S(=O)(=O)N3CCOCC3)cc2)n(-c2ccccc2)n1,5,3,10,-8
CC[C@H](C)[C@@H](C(=O)NCCCCCCCCCCC(=O)N1CCNCC1)n1cc(CCCCCN)nn1,5,nt,nt,nt
CCOC(=O)C1(Cc2ccccc2)CCCN(Cc2cccc(C(C)=O)c2)C1 (stereo not drawn),-15,-9,-4,-3
Cc1cc(C)n2nc(C(=O)NCc3cccc(C(F)(F)F)c3)nc2n1,6,-3,-9,-5
CCCC(=O)Nc1cc(=O)n(C)c(=O)n1C,-8,-1,12,60*
CCOc1ccc2c(c1)nc(SCC(=O)c1cccs1)n2C,-9,0,73*,-4
COc1ccc(C(=O)CSc2cc(C)nc3nc(C)nn23)cc1OC,16,-3,13,129*
COc1cc(C(=O)OCCn2c(=O)c3c(ncn3CCN(C)C)n(C)c2=O)cc(OC)c1OC,-5,1,3,-9
O=[N+]([O-])c1ccc(NN=Cc2ccccc2)nc1,3,nt,nt,nt

# Screening results as filed in PubChem.
